# DAGLB inh: diacylglycerol lipase beta (human) inhibition | Q8NCG7 | HEK293T DAGLB membrane lysate, EnzChek fluorogenic substrate | inhibition, % at 5.17 µM | 340,000 tested, 0.059% active | AID 504411; in the data active = inhibition above about 34%
# NadD block: blocks S. aureus nicotinate mononucleotide adenylyltransferase. purified NadD enzyme, colorimetric absorbance read-out. 360,000 tested, 0.78% active. inhibition, % at 20 µM; in the data active = inhibition above about 26%
# ARNT TACC3 PPI: disrupts binding between human ARNT and TACC3 | Q9Y6A5 | AlphaScreen His-ARNT PAS-B/GST-TACC3 binding, luminescence; TACC3 fragment carries E629A point mutation | inhibition, % at 9.99 µM | 390,000 tested, 0.66% active;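 active = mean inhibition of replicates at least 50% and at least half of replicates each reaching 50%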
# HGIII-sPLA2 inh: Inhibits HGIII-sPLA2 liposome hydrolysis, primary screen | AID 743126 | QFRET BODIPY PC-A2 liposome hydrolysis, fluorescence | Q9NZ20 | 370,000 tested, 0.56% active | inhibition, % at 12.2 µM;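 active = inhibition above mean plus 3 SD of compounds lying within the high and low control bounds, cut at about 19% in these data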
# Neddylation inh: cullin neddylation inhibition. P61081+Q13564. 360,000 tested, 0.58% active. TR-FRET cullin neddylation, biochemical. inhibition, % at 25 µM; in the data active = inhibition above about 36%
# Target sequence (P61081 whole entry, looked up): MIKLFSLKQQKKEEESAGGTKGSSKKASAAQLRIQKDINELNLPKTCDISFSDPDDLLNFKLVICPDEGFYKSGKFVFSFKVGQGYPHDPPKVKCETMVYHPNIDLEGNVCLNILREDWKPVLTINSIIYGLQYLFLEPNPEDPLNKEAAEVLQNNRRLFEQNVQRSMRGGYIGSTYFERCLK
# Target sequence (Q13564 whole entry, looked up): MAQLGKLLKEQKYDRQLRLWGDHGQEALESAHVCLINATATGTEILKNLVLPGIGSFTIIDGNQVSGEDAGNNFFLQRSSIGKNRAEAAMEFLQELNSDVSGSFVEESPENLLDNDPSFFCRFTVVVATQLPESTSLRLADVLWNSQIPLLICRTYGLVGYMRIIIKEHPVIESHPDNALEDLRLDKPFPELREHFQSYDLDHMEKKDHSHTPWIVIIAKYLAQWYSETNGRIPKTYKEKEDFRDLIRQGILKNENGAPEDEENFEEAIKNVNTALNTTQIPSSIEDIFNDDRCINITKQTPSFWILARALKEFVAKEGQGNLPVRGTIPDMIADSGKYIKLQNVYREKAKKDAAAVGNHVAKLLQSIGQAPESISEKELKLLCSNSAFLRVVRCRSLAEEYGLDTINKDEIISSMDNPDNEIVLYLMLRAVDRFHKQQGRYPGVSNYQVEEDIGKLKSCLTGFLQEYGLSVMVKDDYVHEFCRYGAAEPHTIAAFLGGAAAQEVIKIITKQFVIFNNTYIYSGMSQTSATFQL
# NadD conf: confirmation of Staphylococcus aureus NadD inhibitors; shares compounds with NadD block; inhibition, % at 20 µM; purified S. aureus NadD, colorimetric enzyme assay; 2,000 tested, 13% active; in the data active = inhibition mostly above about 42%, no sharp cut-off; inactive = mostly below about 42%
# Numbers stand for hits; . = inactive; / = not tested or not shown; ! = not active in a repeat. Hits are enriched below; roughly 2% of the tested compounds scored in any of these assays.
SMILES,DAGLB inh,NadD block,ARNT TACC3 PPI,HGIII-sPLA2 inh,Neddylation inh,NadD conf
Cc1ccsc1/C=N/n1c(C2CCCCC2)n[nH]c1=S,.,.,.,.,.,/
Oc1csc(Cc2nc(-c3ccc4ccccc4c3)cs2)n1,.,56,.,.,.,.
O=C(Nc1nc(-c2ccco2)c(-c2ccco2)s1)c1c(F)cccc1Cl,.,43,.,.,.,.
CCCCNC(=O)C1=C(N)C(C(=O)Nc2ccc(C)c(S(=O)(=O)N3CCCCC3)c2)SC1=Nc1ccc(C)cc1C (configuration not stated),.,40,.,.,.,.
CC(C)CC#Cc1ccc2c(c1)O[C@@H](CN(C)Cc1ccccc1F)[C@@H](C)CN([C@@H](C)CO)S2(=O)=O,/,/,.,/,/,/
O=C(C[C@@H]1CC[C@@H](NC(=O)Nc2ccc(F)cc2)[C@@H](CO)O1)NCc1ccccn1,/,/,.,/,/,/
COc1ccccc1CN1[C@H](CO)[C@H]2c3ccccc3N(C(=O)C3CCCCC3)C[C@H]21,/,/,.,/,/,/
O=C(Cn1c2ccccc2c(=O)c2ccccc21)N/N=C/c1cc([N+](=O)[O-])ccc1N1CCCCC1,.,47,.,.,.,.
C[C@H](CO)N1C[C@H](C)[C@@H](CN(C)S(C)(=O)=O)Oc2ncc(C#CCN(C)C)cc2C1=O,/,/,.,/,/,/
CC(C)CC#Cc1ccc2c(c1)O[C@@H](CN(C)C(=O)Cc1ccccc1)[C@@H](C)CN([C@H](C)CO)S2(=O)=O,/,/,.,/,/,/
CCOc1cccc(=O)c2c(C)n(CC(=O)c3ccccc3)c(C)c12,.,48,.,.,.,.
COc1ccc(NC(=O)N[C@H]2CC[C@H](CCn3cc(-c4ccccc4)nn3)O[C@H]2CO)cc1,/,/,.,/,/,/
Nc1ccccc1C(=O)NNC(=O)C(=O)/C=C(\O)c1ccccc1,/,72,/,.,47,73
c1ccc(-c2nc(SCc3nc4ccccc4[nH]3)c3oc4ccccc4c3n2)cc1,.,31,.,.,.,.
COc1ccc(NC(=O)CSC2=C(C#N)C(c3ccco3)C(C(=O)Nc3nc4ccccc4s3)=C(C)N2)cc1 (configuration not stated),.,38,.,.,.,.
CN(C)c1ccc(O)c2c1CC1CC3C(N(C)C)C(=O)C(C(N)=O)=C(O)[C@@]3(O)C(=O)C1=C2O (some centres not stated),.,.,.,.,.,/
C[C@]12c3[nH]c4cc(-c5ccco5)ccc4c3CCN1C(=O)[C@@H](CC(=O)NCC13CC4CC(CC(C4)C1)C3)C[C@@H]2C(=O)N1CCCCC1,.,50,.,.,/,.
Cc1cc(-c2csc(N)n2)c(C)n1CCC(C)C,.,34,.,.,.,.
CCC1SC2=NC(C)=C(C(=O)OCCOC)C(/C=C/c3ccccc3OC)N2C1=O (configuration not stated),.,.,.,.,.,/
COc1ccccc1-c1cc(C(=O)N/N=C/c2ccc(C)s2)c2ccccc2n1,.,32,/,.,.,.
Cc1cc(F)ccc1S(=O)(=O)Nc1ccccc1C(=O)Nc1ccccc1-c1nc2ccccc2[nH]1,.,33,.,/,.,.
CCc1cnc(Nc2nc(C(N)Cc3ccc(Cl)cc3)cs2)nc1 (configuration not stated),/,.,/,.,.,/
Cc1cccc(Nc2n[nH]c(=S)s2)c1C,.,32,.,.,.,.
C[C@H](CO)N1C[C@H](C)[C@@H](CN(C)S(=O)(=O)c2ccc(F)cc2)Oc2ccc(NC(=O)c3ccncc3)cc2CC1=O,/,/,.,/,/,/
O=C(C[C@@H]1C[C@H]2c3cc(NC(=O)NC4CCCCC4)ccc3O[C@H]2[C@@H](CO)O1)NCc1ccccc1,/,/,.,/,/,/
SMILES,DAGLB inh,NadD block,ARNT TACC3 PPI,HGIII-sPLA2 inh,Neddylation inh,NadD conf
O=C(Nc1ccc(N2CCCC2)cc1)c1ccc(Br)cc1,.,29,.,.,.,.
C[C@H]1CN([C@@H](C)CO)C(=O)c2cc(C#Cc3ccccn3)cnc2O[C@H]1CN(C)Cc1ccncc1,/,/,.,/,/,/
COc1ccc(NC(=O)CSc2cccc3cccnc23)c(OC)c1,.,.,.,.,.,/
COc1ccc(COc2cc(-c3cccc(OC)c3)nc3ccc(NC(=O)c4ccc(C)cc4)cc23)cc1,.,40,.,.,.,.
O=C(C[C@H]1CC[C@H]2[C@@H](COC[C@@H](O)CN2C(=O)Nc2cccc(Cl)c2)O1)NCCCN1CCOCC1,/,/,.,/,/,/
CO[C@H]1CN(C)C(=O)c2ccc(NC(C)=O)cc2OC[C@@H](C)N(CC2CCCCC2)C[C@H]1C,/,/,.,/,/,/
COc1ccc(NC(=O)C(OC(=O)c2ccccc2)c2cccs2)cc1 (configuration not stated),/,/,.,/,/,/
COc1ccc(Br)cc1/C=c1\sc2nc(-c3ccco3)nn2c1=O,.,40,.,.,.,.
COc1ccc(/C=N/NC(=O)c2cc(-c3ccc(C)cc3C)nc3ccccc23)cc1COC(C)=O,.,38,.,.,/,.
CCCN(C)C[C@H]1Oc2cc(C#C[C@@H](C)O)ccc2S(=O)(=O)N([C@H](C)CO)C[C@H]1C,/,/,.,/,/,/
Cc1cc(C(=O)CSc2nc3ccc(Cl)cc3[nH]2)c(C)n1C,.,34,.,.,.,.
O=c1c2ccccc2sn1-c1ccc(S(=O)(=O)N2CCCCC2)cc1,.,31,.,.,.,.
CC(C)(C)OC(=O)CC[C@@H](C(=O)NCCCCCCCCCCC(=O)N1CCN(C(=O)OC(C)(C)C)CC1)n1cc(CCCCCNC(=O)OC(C)(C)C)nn1,.,32,.,.,.,.
CN(C)Cc1cn(CC[C@@H]2CC[C@@H](NC(=O)Nc3ccc4c(c3)OCO4)[C@@H](CO)O2)nn1,/,/,.,/,/,/
O=C(N/N=C/c1cccc([N+](=O)[O-])c1)C1COc2ccccc2O1 (configuration not stated),.,.,.,.,.,/
CCOC(=O)c1cc(-c2ccc(N3C(c4ccsc4)=Cc4ccccc4C3CC(C)=O)cc2)cc([N+](=O)[O-])c1 (configuration not stated),/,32,/,.,.,.
CCc1ccc(N2CSC3=C(C#N)C(c4cccs4)CC(=O)N3C2)cc1 (configuration not stated),.,72,.,/,.,.
CN(C)c1nc(Nc2ccc(F)cc2)nc(Oc2ccc(F)cc2)n1,.,.,.,.,.,/
CC(Sc1nncs1)C(=O)Nc1ccc2c(c1)OCO2 (configuration not stated),.,.,.,.,.,/
N#Cc1c(C#N)c(O)c2ccccc2c1O,.,.,.,.,.,/
Cc1cc2cc(CNC(=O)Nc3cccc(Cl)c3)ccc2n1C,.,34,.,.,.,.
N#Cc1sc2nc(-c3ccccc3)cc(-c3ccco3)c2c1N,.,32,.,.,.,.

# Source: PubChem
